Experimental data as given in PubChem BioAssay (NCI).
This is part of a sample that, as a whole, favours compounds with a hit. Of some 79,000 tested, about 15% had one in any assay. A number with no mark means an inactive call. The source made the active and inactive calls. No stated cut-off is given here; in the data, active means growth inhibition above about 70%; inactive means the rest. *1 amine or outer side, *2 acyl side, *3 side chain or, on linkers, in order; H or OH if unused. Where a SMILES comes first, the peptide text is derived from it. The star is where a group is joined. γGlu = O=C(O)[CH](CCC(=O)[*:2])N[*:1]; NHOH = ON*

What was measured:
[1] = NCI Yeast Anticancer Drug Screen. Data for the rad50 strain (AID 155);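 further: 0% = growth of vehicle-only cultures of the same strain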; details: S. cerevisiae rad50 strain growth inhibition; at 50.0 µM; stronger effect = higher value
Method in brief: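 Inhibition values express reduced yeast growth in compound-treated cultures relative to vehicle-treated controls.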

[2] = NCI Yeast Anticancer Drug Screen. Data for the mec2-1 strain (AID 157); details: S. cerevisiae mec2-1 strain, at 50.0 µM, stronger effect = higher value
Method in brief: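 Readout is yeast growth inhibition, normalised to vehicle-treated controls, in the mec2-1 strain exposed to compound.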

[3] = NCI Yeast Anticancer Drug Screen. Data for the sgs1 mgt1 strain (AID 161);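 further: 0% = growth of cultures given vehicle only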; details: S. cerevisiae sgs1 mgt1 strain, at 50.0 µM, stronger effect = higher value
Method in brief: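 Percent growth inhibition was derived by comparing compound-exposed mutant yeast with vehicle-exposed cultures. The strain carries alterations in DNA damage repair.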

[4] = NCI Yeast Anticancer Drug Screen. Data for the cln2 rad14 strain (AID 165);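 further: 0% = growth equal to vehicle treated cultures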; details: S. cerevisiae cln2 rad14 strain, at 50.0 µM, stronger effect = higher value
Method in brief: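 Relative to vehicle controls, growth inhibition of compound-treated cln2 rad14 yeast was recorded.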

[5] = NCI Yeast Anticancer Drug Screen. Data for the bub3 strain (AID 167); details: S. cerevisiae bub3 mutant strain, at 50.0 µM, stronger effect = higher value
Method in brief: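 Steps: expose the mutant yeast strain to compound; grow alongside vehicle-treated cultures; measure growth; express inhibition against the vehicle cultures.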

[6] = NCI Yeast Anticancer Drug Screen. Data for the mlh1 rad18 strain (AID 175); details: S. cerevisiae mlh1 rad18 strain growth inhibition; at 50.0 µM; stronger effect = higher value
Method in brief: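 Test agents were incubated with a yeast strain of defined genotype (DNA damage repair defect). Inhibition of growth was derived by comparison with vehicle-exposed cultures.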

COc1ccccc1NC(=O)/C(Cc1nc2ccc([N+](=O)[O-])cc2[nH]c1=O)=N\NC(=O)C[N+](C)(C)C
growth inhibition [1]: 31.6%
growth inhibition [2]: 23.4%
growth inhibition [3]: 7.3%
growth inhibition [4]: -26.2%
growth inhibition [5]: 25.4%
growth inhibition [6]: 13.2%

CCOC(Nc1ccccc1[N+](=O)[O-])C(=O)c1ccccc1 (configuration not stated)
growth inhibition [1]: 21.4%
growth inhibition [2]: 8.05%
growth inhibition [3]: 1.35%
growth inhibition [4]: 28.7%
growth inhibition [5]: 24.4%
growth inhibition [6]: 12.7%

O=C(Cc1ccccc1)NCc1ccccc1Cl
growth inhibition [1]: -1.05%
growth inhibition [2]: 9.2%
growth inhibition [3]: 5.65%
growth inhibition [4]: 0.05%
growth inhibition [5]: 9.75%
growth inhibition [6]: 6.05%

O=c1[nH]c(=O)c2c(Cl)cccc2[nH]1
growth inhibition [1]: 7.2%
growth inhibition [2]: 9.9%
growth inhibition [3]: 5.35%
growth inhibition [4]: -22%
growth inhibition [5]: -2.7%
growth inhibition [6]: -4.1%

c1ccc(CN2CCC(N3CCCC3)CC2)cc1
growth inhibition [1]: -22.7%
growth inhibition [2]: -26.1%
growth inhibition [3]: -22%
growth inhibition [4]: 10.7%
growth inhibition [5]: -23.3%
growth inhibition [6]: -29.9%

CN=NNc1ccc(C(=O)NC(C)C)cc1
growth inhibition [1]: -3.65%
growth inhibition [2]: -2%
growth inhibition [3]: -8.2%
growth inhibition [4]: -1.15%
growth inhibition [5]: -13.7%
growth inhibition [6]: -14.7%

CC(=O)[C@H]1CC[C@@H]2[C@]1(C)CC1OC13[C@@]21C=C[C@@]2(CC(=O)CC[C@]32C)C2C(=O)OC(=O)C21 (some centres not stated)
growth inhibition [1]: 17.6%
growth inhibition [2]: 4.45%
growth inhibition [3]: 40.8%
growth inhibition [4]: 18.5%
growth inhibition [5]: 3.95%
growth inhibition [6]: 22.9%

O.O.O=c1[nH]cc(CO)c(=O)[nH]1.[NH2-].[NH2-].[Pt+2]
growth inhibition [1]: 14.1%
growth inhibition [2]: -1.15%
growth inhibition [3]: 14.5%
growth inhibition [4]: 16.6%
growth inhibition [5]: 0.45%
growth inhibition [6]: 4.25%

NC1NC(=O)C(CCCOc2ccc([N+](=O)[O-])cc2)C(c2ccccc2)N1 (configuration not stated)
growth inhibition [1]: 3.55%
growth inhibition [2]: -11.8%
growth inhibition [3]: 6.6%
growth inhibition [4]: 2.35%
growth inhibition [5]: 21.8%
growth inhibition [6]: 10.4%

COC(=O)C1N=CSCC1(C)O (configuration not stated)
growth inhibition [1]: -4.8%
growth inhibition [2]: 15.3%
growth inhibition [3]: -25.9%
growth inhibition [4]: 12.5%
growth inhibition [5]: -2.45%
growth inhibition [6]: -16.4%

CCOC(=O)c1nc2ccc(C(F)(F)F)cc2nc1NCc1ccc(F)cc1
growth inhibition [1]: -13.9%
growth inhibition [2]: 7.6%
growth inhibition [3]: 20.7%
growth inhibition [4]: 10.2%
growth inhibition [5]: 12.9%
growth inhibition [6]: -48.2%

COc1ccc(/C=C/C(=O)c2ccc(F)cc2)cc1
growth inhibition [1]: 8.85%
growth inhibition [2]: -16.4%
growth inhibition [3]: -12.4%
growth inhibition [4]: -35.4%
growth inhibition [5]: -6.5%
growth inhibition [6]: 10.2%

CCOC(=O)CCN(CCC(=O)OCC)Cc1cc(Cl)c2cccnc2c1O
growth inhibition [1]: 99.1% (active)
growth inhibition [2]: 98.6% (active)
growth inhibition [3]: 99% (active)
growth inhibition [4]: 98.5% (active)
growth inhibition [5]: 99.3% (active)
growth inhibition [6]: 97.8% (active)

CCCCCSc1nc2c([nH]1)c(=O)n(C)c(=S)n2C
growth inhibition [1]: 14.5%
growth inhibition [2]: -6.35%
growth inhibition [3]: 1.95%
growth inhibition [4]: -8.8%
growth inhibition [5]: 0.6%
growth inhibition [6]: -15.6%

O=C1OC2C(O)COC2(O)C1(O)Cc1c[nH]c2ccccc12 (configuration not stated)
growth inhibition [1]: 14.1%
growth inhibition [2]: -6.4%
growth inhibition [3]: -5.45%
growth inhibition [4]: 0.5%
growth inhibition [5]: 3.35%
growth inhibition [6]: -11.2%

COC1/C=C\C=C(/C)C(=O)Nc2cc3nc4cccc(Br)c4oc-3c(c2=O)CC(C)CC(OC)C(O)C(C)/C=C(\C)C1OC(N)=O (configuration not stated)
growth inhibition [1]: 33.1%
growth inhibition [2]: 21.8%
growth inhibition [3]: 26.2%
growth inhibition [4]: 21.9%
growth inhibition [5]: 44.1%
growth inhibition [6]: 16.5%

NC(CCC(=O)NC(CCC(=O)NO)C(=O)NCC(=O)O)C(=O)O (configuration not stated) (γGlu-Glu(NHOH)-Gly-OH; configuration not given here)
growth inhibition [1]: -29.5%
growth inhibition [2]: -3.2%
growth inhibition [3]: -11.6%
growth inhibition [4]: 2.05%
growth inhibition [5]: -4.85%
growth inhibition [6]: -42.5%

Cc1cc([N+](=O)[O-])c(NCCOC(=O)c2ccc([N+](=O)[O-])cc2)c([N+](=O)[O-])c1
growth inhibition [1]: -24.1%
growth inhibition [2]: -6.55%
growth inhibition [3]: -10.9%
growth inhibition [4]: -69.2%
growth inhibition [5]: 2.8%
growth inhibition [6]: -10.7%

CN(C)c1ccc(NN=C2SC(=Nc3ccccc3)C(=Nc3ccccc3)S2)cc1
growth inhibition [1]: 41.5%
growth inhibition [2]: -17.9%
growth inhibition [3]: -10.2%
growth inhibition [4]: 18.1%
growth inhibition [5]: 25.2%
growth inhibition [6]: 8.15%

CCOc1ncnc2ccc(Cl)c(I)c12
growth inhibition [1]: 12.2%
growth inhibition [2]: 0.55%
growth inhibition [3]: 24.6%
growth inhibition [4]: 10.2%
growth inhibition [5]: 35.9%
growth inhibition [6]: 16.7%

NC(N)=NCc1ccc2c(c1)OCO2
growth inhibition [1]: -28.4%
growth inhibition [2]: -2.95%
growth inhibition [3]: -1%
growth inhibition [4]: 10.1%
growth inhibition [5]: -10.9%
growth inhibition [6]: -34.1%

CC1CCOC(c2ccc(O)cc2)O1 (configuration not stated)
growth inhibition [1]: -4.05%
growth inhibition [2]: -13.1%
growth inhibition [3]: -4.65%
growth inhibition [4]: -29.3%
growth inhibition [5]: -14.4%
growth inhibition [6]: -3.75%

Fc1ccc2nncc(SCc3ccc(Cl)cc3)c2c1
growth inhibition [1]: -4.1%
growth inhibition [2]: 2.25%
growth inhibition [3]: 4%
growth inhibition [4]: -22.4%
growth inhibition [5]: 4.85%
growth inhibition [6]: -0.65%

O=C(C[n+]1ccccc1)NNC(=O)/C(=C/c1ccc2c(c1)OCO2)NC(=O)c1ccccc1
growth inhibition [1]: -5.95%
growth inhibition [2]: 3.4%
growth inhibition [3]: -13.7%
growth inhibition [4]: 21.3%
growth inhibition [5]: -3.95%
growth inhibition [6]: 10.1%

O=C(Nc1ccc([N+](=O)[O-])cc1)c1cc(N2CCOCC2)ccn1
growth inhibition [1]: 38%
growth inhibition [2]: 16.6%
growth inhibition [3]: 21.6%
growth inhibition [4]: 15.6%
growth inhibition [5]: 2.15%
growth inhibition [6]: 25.6%

O=C(O)C1c2ccccc2-c2ccccc21
growth inhibition [1]: 52.4%
growth inhibition [2]: 31.6%
growth inhibition [3]: 41.5%
growth inhibition [4]: -37.7%
growth inhibition [5]: 37.6%
growth inhibition [6]: 39%

C=CCc1cc(C(C)=O)ccc1O
growth inhibition [1]: 2.75%
growth inhibition [2]: -14.5%
growth inhibition [3]: -9.75%
growth inhibition [4]: -19.2%
growth inhibition [5]: -8.95%
growth inhibition [6]: -11.7%

COc1ccc(-c2nc3c(nc2-c2ccc(OC)cc2)C(N)=NS(=O)(=O)N3)cc1
growth inhibition [1]: -18.9%
growth inhibition [2]: -7.95%
growth inhibition [3]: -19.9%
growth inhibition [4]: 2.2%
growth inhibition [5]: -17.6%
growth inhibition [6]: -10.1%

O=S(O)CCCSSc1ccccc1
growth inhibition [1]: 38.5%
growth inhibition [2]: 22.4%
growth inhibition [3]: 40.1%
growth inhibition [4]: 56.1%
growth inhibition [5]: 40.7%
growth inhibition [6]: 67.2%

Cc1ccccc1/C=N/NC(=O)c1cccc2ccccc12
growth inhibition [1]: -6.85%
growth inhibition [2]: 0.8%
growth inhibition [3]: -10.8%
growth inhibition [4]: -23%
growth inhibition [5]: 0.75%
growth inhibition [6]: 0.6%

OCC12CCCC(OC1)O2 (configuration not stated)
growth inhibition [1]: -8.6%
growth inhibition [2]: -14.7%
growth inhibition [3]: -25.9%
growth inhibition [4]: 0.2%
growth inhibition [5]: 13.8%
growth inhibition [6]: -4.65%

Nc1ccc(SCCC(=O)O)cc1
growth inhibition [1]: 18.9%
growth inhibition [2]: 0.7%
growth inhibition [3]: -0.25%
growth inhibition [4]: 2.1%
growth inhibition [5]: 5.95%
growth inhibition [6]: -13.3%

CCCCCCCCCCCC(=O)Oc1c(Cl)cc(Cl)c(OC(=O)C(=O)Oc2c(Cl)cc(Cl)c(OC(=O)CCCCCCCCCCC)c2Cl)c1Cl
growth inhibition [1]: -26.1%
growth inhibition [2]: -21.9%
growth inhibition [3]: -11.2%
growth inhibition [4]: 16.9%
growth inhibition [5]: -4.2%
growth inhibition [6]: -19.9%

CC(/C=C/c1ccccc1)=N\O
growth inhibition [1]: 9.4%
growth inhibition [2]: 7.2%
growth inhibition [3]: -1.4%
growth inhibition [4]: 28.8%
growth inhibition [5]: 3.45%
growth inhibition [6]: 1.95%

NC(N)=N/N=C/C(=N\N=C(N)N)C(O)CO (configuration not stated)
growth inhibition [1]: 28.9%
growth inhibition [2]: -4.45%
growth inhibition [3]: 1.85%
growth inhibition [4]: 2.4%
growth inhibition [5]: 4.85%
growth inhibition [6]: -9.1%

O=C(Nc1ccccc1Cl)Oc1ccc(Cl)cc1Cl
growth inhibition [1]: 3.5%
growth inhibition [2]: 20.1%
growth inhibition [3]: 7.4%
growth inhibition [4]: -15.1%
growth inhibition [5]: -6.05%
growth inhibition [6]: -9.45%

CC(C)=CCC(C)c1ccncc1 (configuration not stated)
growth inhibition [1]: 1.9%
growth inhibition [2]: -9.15%
growth inhibition [3]: 9.45%
growth inhibition [4]: -9.05%
growth inhibition [5]: 15%
growth inhibition [6]: 7.4%
